Assay outcomes deposited in PubChem BioAssay by several laboratories.
HSP90 refold inh: blocks HSP90-mediated luciferase refolding in reticulocyte lysate. Rabbit reticulocyte lysate, luciferase refolding luminescence, 3 h. AID 1789. actives 0.91% (n = 290,000). inhibition, % at 5.6 µM;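 active = inhibition above the screen-wide mean plus 3 SD, computed separately per campaign, cut at about 16% in these data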;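 also: inhibitors lower the luminescence because luciferase stays unfolded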
LGR2 inh: Drosophila LGR2 receptor signaling inhibition. HEK293 LGR2, CRE-luciferase, bursicon-stimulated, 4 h. inhibition, % at 9.99 µM. actives 0.35% (n = 380,000);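 active = drop in luminescence signal, shown as inhibition above about 50% in the replicate tests, limit read from the data, passing the limit was not always enough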;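 also: agonist challenge used bursicon conditioned medium at about half maximal strength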
TROY NFkB inh: blocks TROY-dependent signaling in reporter cells; AID 1347056; inhibition, % at 10 µM; actives 0.98% (n = 360,000); Q293 LMP1-TROYcd NF-kB luciferase reporter, 4 h;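 active = compounds whose plate-normalised and pattern-corrected inhibition of the luciferase reporter signal at the single screening dose is 50% or more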
TWEAK Fn14 block: TWEAK-Fn14 signaling inhibition; TWEAK-stimulated Fn14 reporter cells, luciferase luminescence, 8 h; inhibition, % at 10 µM; actives 2% (n = 360,000); AID 1159606; in the data active = inhibition above about 50%
A number is an active result; – = inactive; ? = inconclusive; · = not tested or not shown; ! = repeats disagree. This is a sample that favours compounds with a hit; in the whole collection about 2.2% have one here.

SMILES	HSP90 refold inh	LGR2 inh	TROY NFkB inh	TWEAK Fn14 block
COC(=O)c1ccc(-c2ccc(C(c3c(C)[nH][nH]c3=O)c3c(C)[nH][nH]c3=O)o2)cc1	–	–	–	55.7
CCOc1ccc(NS(=O)(=O)c2ccc(SC)cc2)cc1	–	·	·	80.8
COc1ccc(-n2nc3cc(C)c(NC(C)=O)cc3n2)cc1	–	–	56.6	75.2
Cc1ccc(S(=O)(=O)Nc2ccc3c(c2)C(=O)N([C@@H](C)CO)C[C@H](C)[C@H](CN(C)S(=O)(=O)c2cn(C)cn2)O3)cc1	·	–	·	·
CCCc1[nH]c2ccc(C(=O)OC)cc2c1CCC	–	–	–	–
CCN(CC(=O)Nc1ccc(NC(C)=O)cc1)C(=O)c1ccc(COc2ccccc2)o1	·	–	–	–
CCCNC(=O)[C@H]1[C@H](CO)[C@H]2Cn3c(ccc(-c4ccccc4OC)c3=O)[C@H]2N1CC	·	–	·	·
Cc1occc(=O)c1OC(=O)Nc1ccc(Cl)c(Cl)c1	–	–	–	59
NC(=O)c1c(NC(=O)c2ccccc2)sc2c1CCc1ccccc1-2	–	–	–	56.1
CC(C)(C)OC(=O)N1CCCC(C(=O)Nc2cccc(C(=O)NCCc3ccccc3)c2)C1 (stereo not drawn)	·	–	–	100
CCOC(=O)/C=C/C(=O)Nc1ccc(Oc2ccccc2)cc1	–	102	–	71
CC(=O)N1CCCc2cc(S(=O)(=O)N3CCCC(C(=O)N4CCN(c5cc(C)ccc5C)CC4)C3)ccc21 (stereo not drawn)	–	–	–	54
COc1ccc(-c2csc(NC(=O)C3CC(=O)N(Cc4ccccc4)C3)n2)cc1OC (stereo not drawn)	–	–	–	89
CCCCCCc1cc2cc(S(=O)(=O)c3ccc(F)c(Cl)c3)c(=O)oc2cc1O	–	–	58	54
O=C1C(Cl)=C(N2CCCCC2)C(=O)C(Cl)=C1c1cnc(N2CCCCC2)s1	–	·	–	50.7
Cc1ccc(SCC(=O)OCC(=O)N(CCC#N)c2ccccc2)cc1C	·	–	–	–
C[C@@H]1CN([C@H](C)CO)C(=O)c2cccc(NS(=O)(=O)c3ccccc3)c2O[C@H]1CN(C)C(=O)Nc1ccccc1	·	–	·	·
Cc1csc(NC(=O)C2CC(=O)N(c3ccc4c(c3)OCCO4)C2)n1 (stereo not drawn)	·	–	–	–
O=C(COC(=O)C1=COCCO1)Nc1ccccc1Oc1ccccc1	–	·	–	64
COc1cccc(-c2ccc3c(c2)[C@H]2[C@H](CCN2S(=O)(=O)c2ccccc2OC)[C@@H](CO)N3C)c1	·	–	·	·
O=C(O)c1cccc(-c2noc(-c3cccc(Cl)c3)n2)c1	·	84.2	–	–
CN1C[C@H]2[C@@H](c3ccccc31)[C@H](CO)N2C(=O)Nc1cccc(F)c1	·	–	·	·
NCC[C@@H]1CC[C@H](NC(=O)c2ccccc2F)[C@H](CO)O1	·	–	·	·
CC(=O)NCCc1ccc(C(=O)COC(=O)C2CCCCC2)cc1	·	77	86	90
O=C(NC12CC3CC(CC(C3)C1)C2)c1ccc(-c2ccc(Cl)cc2)o1	–	–	54	–
SMILES	HSP90 refold inh	LGR2 inh	TROY NFkB inh	TWEAK Fn14 block
COc1ccc2[nH]c3c4c(ccc3c2c1)C(=O)C=CC4=O	–	–	–	71.7
CC(C)C#Cc1ccc([C@H]2[C@@H](CO)N3CCCCN(CC4CC4)C[C@@H]23)cc1	·	–	·	·
O=C(C1CCCC1)N1[C@@H](CO)[C@@H](c2ccccc2)C12CN(CCC(F)(F)F)C2	·	–	·	·
COc1ccc(C(C#N)=C2C=C(Cl)C(=NO)C=C2Cl)cc1	·	–	–	75.0
CCCCN(CC)C(=O)c1cc2cc3ccc(OC)cc3nc2o1	–	·	–	–
O=C1C(c2ccnc3ccccc23)=C(O)c2ccccc21	–	·	59	94
CO[C@@H]1CN(C)C(=O)c2cc(NC(=O)C3CCCC3)ccc2OC[C@H](C)NC[C@@H]1C	·	–	·	·
Cc1cc(C)cc(NS(=O)(=O)c2cnc(Cl)c(Cl)c2)c1	–	·	–	–
COc1ccc(-c2cc(C(F)(F)F)nc(S(=O)(=O)CCCC(=O)Nc3cccnc3Cl)n2)cc1OC	–	?	–	94
C[C@@H]1CCCCO[C@@H](CN(C)C(=O)CCC(F)(F)F)[C@@H](C)CN([C@H](C)CO)C(=O)c2cc(NS(=O)(=O)c3cn(C)cn3)ccc2O1	·	–	·	·
CCCCSc1nc(CCC)cc(=O)[nH]1	–	·	–	91.7
CC(C)Cn1c(C(C)C)nc([N+](=O)[O-])c1Sc1ccc(Cl)cn1	–	·	–	–
